Data published in the supplement of paper PMC10849652.
Targets with a hit are over-represented here; the source holds about 7,900 in all. About 0.6% of all pairs of compound and target were hits.

Assays:
Test in all cases: log2 fold change, soluble protein after heating vs DMSO (PISA); higher = thermal stabilisation; K562 cells, 10 uM, 30 min; active = over 0.2 and 3.5 SD of the protein, either way, in both replicates (recomputed)
erlotinib = compound: C#Cc1cccc(Nc2ncnc3cc(OCCOC)c(OCCOC)cc23)c1 [erlotinib]
How it was run: (§1)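 Aliquots of K562 cells (2×10^6 cells/mL) treated with 10 μM compound for 30 min were heated for 3 min over 48°C-58°C. After pooling and extraction in PBS with 0.5% NP-40 at 4°C, soluble protein from a 21,000xg, 90 min spin was quantified by TMTpro 16plex LC-MS/MS with channel sums equalised. Thermal stability is expressed against control samples, from duplicates, as a log2 fold change.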

[1] = compound: C/C(=N\NC(=O)C1=CC(=CC=C1)S(=O)(=O)N2CCOCC2)/C3=C(C=CC(=C3)Cl)O
How it was run: as §1

[2] = compound: C1=CC(=C(C=C1Cl)C2=NC3=NC=CN=C3C(=N2)NC4=CC=NC=C4)F
How it was run: as §1

[3] = compound: C1=CC(=CC=C1C2=NC3=C(N2)C=C(C=C3)C(=O)N)OC4=CC=C(C=C4)Cl
How it was run: as §1

[4] = compound: C1=CC2=C(C=CC(=C2)/C=C\3/C(=O)NC(=NCC4=CC=CS4)S3)N=C1
How it was run: as §1

[5] = compound: C1=CC2=NC=CN=C2C=C1/C=C/3\C(=O)NC(=O)S3
How it was run: as §1

[6] = compound: C1=CC=C(C=C1)C2=NC(=C(N2)C3=CC=NC=C3)C4=CC(=C(C=C4)Cl)O
How it was run: as §1

[7] = compound: C1=CC=C2C(=C1)C3=NNC4=CC=CC(=C43)C2=O
How it was run: as §1

[8] = compound: C1CCN(C1)C(=O)NC2=CC=CC(=C2)NC3=NC=C(C(=N3)NCCC4=CN=CN4)Br
How it was run: as §1

[9] = compound: C1CN(CCC1(CC2=CC=C(C=C2)Cl)N)C3=NC=NC4=C3C=CN4
How it was run: as §1

Measured: log2 fold change

TBC1D15 isoform 3 (UniProt Q8TC07)
Sequence of UniProt Q8TC07 (Q8TC07 whole entry, looked up): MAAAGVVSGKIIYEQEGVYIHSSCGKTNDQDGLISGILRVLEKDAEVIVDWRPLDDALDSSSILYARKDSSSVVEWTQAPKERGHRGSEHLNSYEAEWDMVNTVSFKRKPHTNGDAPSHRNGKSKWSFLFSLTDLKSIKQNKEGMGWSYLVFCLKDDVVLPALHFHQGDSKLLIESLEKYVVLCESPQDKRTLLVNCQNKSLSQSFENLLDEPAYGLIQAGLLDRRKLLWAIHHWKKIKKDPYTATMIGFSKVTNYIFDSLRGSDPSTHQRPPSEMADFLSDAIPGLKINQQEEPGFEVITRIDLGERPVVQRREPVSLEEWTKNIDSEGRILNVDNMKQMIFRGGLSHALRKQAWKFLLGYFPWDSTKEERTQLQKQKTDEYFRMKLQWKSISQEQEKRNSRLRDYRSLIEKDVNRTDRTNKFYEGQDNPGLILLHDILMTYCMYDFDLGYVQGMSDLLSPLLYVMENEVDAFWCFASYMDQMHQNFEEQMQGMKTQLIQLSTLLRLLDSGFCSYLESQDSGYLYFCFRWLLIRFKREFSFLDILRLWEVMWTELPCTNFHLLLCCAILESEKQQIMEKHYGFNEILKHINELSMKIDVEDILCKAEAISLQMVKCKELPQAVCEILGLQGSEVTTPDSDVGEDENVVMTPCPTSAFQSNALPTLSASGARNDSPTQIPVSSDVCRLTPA
inactive: erlotinib -0.007 | [1] 0.075 | [2] 0.024 | [3] -0.029 | [4] 0.059 | [5] 0.067 | [6] 0.029 | [7] -0.035 | [8] 0.016 | [9] -0.048

SUCLG1 (UniProt P53597)
inactive: erlotinib 0.033 | [1] 0.027 | [2] 0.052 | [3] -0.004 | [4] 0.012 | [5] -0.017 | [6] 0.061 | [7] -0.017 | [8] 0.021 | [9] 0.034

TEX264 (UniProt Q9Y6I9)
Sequence of UniProt Q9Y6I9 (Q9Y6I9 whole entry, looked up): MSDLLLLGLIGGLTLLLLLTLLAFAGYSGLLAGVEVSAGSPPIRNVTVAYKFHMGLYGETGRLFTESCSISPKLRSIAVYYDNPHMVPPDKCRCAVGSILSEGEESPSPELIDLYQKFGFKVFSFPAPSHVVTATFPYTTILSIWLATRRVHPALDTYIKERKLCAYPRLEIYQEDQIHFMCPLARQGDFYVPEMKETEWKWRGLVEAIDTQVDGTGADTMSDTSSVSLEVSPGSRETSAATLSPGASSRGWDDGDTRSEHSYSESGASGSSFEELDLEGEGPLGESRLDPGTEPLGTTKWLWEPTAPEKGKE
inactive: erlotinib 0.099 | [1] 0.024 | [2] 0.034 | [4] 0.325 | [5] 0 | [6] 0.203 | [7] 0.349 | [8] 0.033 | [9] 0
active: [3] 0.769

SSR4 (UniProt P51571)
inactive: erlotinib -0.016 | [1] 0.055 | [2] 0.041 | [3] 0.051 | [4] 0.059 | [5] 0.007 | [6] -0.031 | [7] -0.002 | [8] 0 | [9] -0.025

SMAP (UniProt O00193)
Sequence of UniProt O00193 (O00193 whole entry, looked up): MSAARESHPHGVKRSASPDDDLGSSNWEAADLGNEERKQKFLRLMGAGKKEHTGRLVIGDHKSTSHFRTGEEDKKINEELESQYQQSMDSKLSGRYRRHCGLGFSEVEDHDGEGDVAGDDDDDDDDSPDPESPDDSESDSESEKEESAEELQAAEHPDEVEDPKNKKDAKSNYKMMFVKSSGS
inactive: erlotinib -0.006 | [1] 0.026 | [2] 0.119 | [3] 0.017 | [4] -0.063 | [5] 0.073 | [6] -0.012 | [7] 0.015 | [8] 0.006 | [9] 0.047

TCERG1 (UniProt O14776)
inactive: erlotinib 0.072 | [1] 0.154 | [2] 0.152 | [3] -0.017 | [4] 0.067 | [5] -0.022 | [6] 0.015 | [7] 0.027 | [8] -0.104 | [9] -0.029

STK39 (UniProt Q9UEW8)
inactive: erlotinib 0.064 | [1] 0.07 | [2] 0.038 | [3] -0.096 | [4] 0.035 | [5] 0.06 | [6] 0.034 | [7] 0.019 | [8] 0.014 | [9] -0.025

SLC25A36 (UniProt Q96CQ1)
Sequence of UniProt Q96CQ1 (Q96CQ1 whole entry, looked up): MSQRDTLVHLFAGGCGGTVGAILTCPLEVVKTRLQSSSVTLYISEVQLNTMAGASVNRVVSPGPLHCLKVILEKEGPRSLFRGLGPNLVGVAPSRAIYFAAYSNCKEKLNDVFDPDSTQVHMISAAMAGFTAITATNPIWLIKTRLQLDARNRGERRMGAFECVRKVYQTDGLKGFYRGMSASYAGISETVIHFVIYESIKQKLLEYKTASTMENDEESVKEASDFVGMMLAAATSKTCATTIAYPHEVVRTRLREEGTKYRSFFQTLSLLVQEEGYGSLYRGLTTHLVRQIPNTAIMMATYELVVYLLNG
inactive: erlotinib -0.077 | [1] 0.008 | [2] -0.083 | [3] 0.003 | [4] 0.031 | [5] 0.102 | [6] -0.104 | [7] -0.034 | [8] 0.053 | [9] 0.068

SYNE1 (UniProt Q8NF91)
inactive: erlotinib 0.155 | [2] 0.07 | [3] -0.132 | [4] 0.132 | [5] -0.02 | [6] 0.058 | [7] 0 | [8] -0.038 | [9] 0.172
active: [1] -0.499

SYK (UniProt P43405)
inactive: erlotinib 0.06 | [1] 0.144 | [2] -0.019 | [3] 0.038 | [4] 0.031 | [5] -0.095 | [6] 0.131 | [8] -0.042 | [9] 0.074

SPECC1 (UniProt Q5M775)
inactive: erlotinib 0.044 | [1] -0.002 | [2] 0.022 | [3] 0 | [4] 0.056 | [5] 0.02 | [6] -0.208 | [7] -0.023 | [8] 0.026 | [9] 0.012

TATDN2 (UniProt Q93075)
Sequence of UniProt Q93075 (Q93075 whole entry, looked up): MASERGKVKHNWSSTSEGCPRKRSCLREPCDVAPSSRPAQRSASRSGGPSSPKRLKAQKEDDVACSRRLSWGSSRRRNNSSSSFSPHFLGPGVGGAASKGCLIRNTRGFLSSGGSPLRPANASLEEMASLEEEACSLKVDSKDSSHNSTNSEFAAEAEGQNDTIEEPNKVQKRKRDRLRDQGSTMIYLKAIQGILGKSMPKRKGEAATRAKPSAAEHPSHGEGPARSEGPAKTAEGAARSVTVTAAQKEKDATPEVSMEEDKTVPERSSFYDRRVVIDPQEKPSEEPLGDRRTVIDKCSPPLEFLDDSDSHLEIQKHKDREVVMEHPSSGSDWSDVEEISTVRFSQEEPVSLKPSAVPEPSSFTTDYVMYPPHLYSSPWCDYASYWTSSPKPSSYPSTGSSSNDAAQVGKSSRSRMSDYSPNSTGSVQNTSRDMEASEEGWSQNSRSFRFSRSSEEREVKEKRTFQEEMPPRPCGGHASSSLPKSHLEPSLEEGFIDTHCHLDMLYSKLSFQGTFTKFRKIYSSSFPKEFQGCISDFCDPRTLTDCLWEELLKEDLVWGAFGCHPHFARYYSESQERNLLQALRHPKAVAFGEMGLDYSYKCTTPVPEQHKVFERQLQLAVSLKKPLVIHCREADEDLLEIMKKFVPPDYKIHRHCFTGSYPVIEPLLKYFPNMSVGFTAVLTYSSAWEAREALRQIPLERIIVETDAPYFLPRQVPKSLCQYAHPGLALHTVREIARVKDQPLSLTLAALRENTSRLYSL
inactive: erlotinib 0.071 | [1] -0.062 | [2] -0.016 | [3] -0.013 | [4] 0.043 | [5] -0.052 | [7] 0.003 | [8] -0.121 | [9] 0.06

SUOX (UniProt P51687)
Sequence of UniProt P51687 (P51687 whole entry, looked up): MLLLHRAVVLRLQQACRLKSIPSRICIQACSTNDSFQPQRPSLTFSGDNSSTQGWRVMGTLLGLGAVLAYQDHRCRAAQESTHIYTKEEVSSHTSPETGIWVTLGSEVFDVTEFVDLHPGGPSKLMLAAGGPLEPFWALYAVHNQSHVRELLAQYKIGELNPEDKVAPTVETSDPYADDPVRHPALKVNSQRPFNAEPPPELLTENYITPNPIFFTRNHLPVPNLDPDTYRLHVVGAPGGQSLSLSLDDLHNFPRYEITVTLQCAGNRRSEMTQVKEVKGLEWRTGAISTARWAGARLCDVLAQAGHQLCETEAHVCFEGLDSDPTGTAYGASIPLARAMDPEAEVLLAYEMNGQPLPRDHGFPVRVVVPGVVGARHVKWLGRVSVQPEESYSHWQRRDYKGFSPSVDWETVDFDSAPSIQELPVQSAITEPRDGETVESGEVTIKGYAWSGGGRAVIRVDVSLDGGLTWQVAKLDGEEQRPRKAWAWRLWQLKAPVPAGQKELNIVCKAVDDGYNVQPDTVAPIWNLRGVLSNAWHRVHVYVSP
inactive: erlotinib 0.044 | [1] 0.047 | [2] 0.046 | [3] -0.01 | [4] 0.027 | [5] 0.036 | [6] -0.112 | [7] -0.004 | [8] 0.013 | [9] 0.087

SPG21 (UniProt Q9NZD8)
inactive: erlotinib 0.014 | [1] 0.075 | [2] -0.08 | [3] 0.021 | [4] -0.045 | [5] 0.054 | [6] 0.103 | [7] 0.083 | [8] -0.032 | [9] 0.012

SNX9 (UniProt Q9Y5X1)
inactive: erlotinib -0.005 | [1] 0.047 | [2] -0.004 | [3] -0.024 | [4] 0.004 | [5] 0.014 | [6] -0.006 | [7] -0.011 | [8] -0.01 | [9] 0.028

TIMM21 (UniProt Q9BVV7)
Sequence of UniProt Q9BVV7 (Q9BVV7 whole entry, looked up): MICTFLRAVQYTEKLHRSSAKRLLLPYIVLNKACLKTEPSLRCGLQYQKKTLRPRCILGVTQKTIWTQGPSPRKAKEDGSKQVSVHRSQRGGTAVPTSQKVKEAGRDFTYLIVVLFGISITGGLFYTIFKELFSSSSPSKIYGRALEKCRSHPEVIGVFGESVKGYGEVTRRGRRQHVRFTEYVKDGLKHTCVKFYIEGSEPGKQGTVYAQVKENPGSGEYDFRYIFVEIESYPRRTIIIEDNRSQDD
inactive: erlotinib 0.026 | [1] 0.068 | [2] 0.004 | [3] -0.008 | [4] 0.035 | [5] -0.001 | [6] -0.001 | [7] 0.081 | [8] -0.002 | [9] 0.021

SUCLA2 (UniProt Q9P2R7)
inactive: erlotinib 0.024 | [1] 0.016 | [2] 0.072 | [3] -0.031 | [4] 0.049 | [5] -0.018 | [6] 0.037 | [7] -0.019 | [8] 0.004 | [9] -0.01

TIAL1 isoform 2 (UniProt Q01085)
inactive: erlotinib 0.013 | [1] -0.004 | [2] 0.002 | [3] 0 | [4] 0.02 | [5] 0.008 | [6] -0.026 | [7] 0.018 | [8] 0.032 | [9] -0.004

STK38L (UniProt Q9Y2H1)
Sequence of UniProt Q9Y2H1 (Q9Y2H1 whole entry, looked up): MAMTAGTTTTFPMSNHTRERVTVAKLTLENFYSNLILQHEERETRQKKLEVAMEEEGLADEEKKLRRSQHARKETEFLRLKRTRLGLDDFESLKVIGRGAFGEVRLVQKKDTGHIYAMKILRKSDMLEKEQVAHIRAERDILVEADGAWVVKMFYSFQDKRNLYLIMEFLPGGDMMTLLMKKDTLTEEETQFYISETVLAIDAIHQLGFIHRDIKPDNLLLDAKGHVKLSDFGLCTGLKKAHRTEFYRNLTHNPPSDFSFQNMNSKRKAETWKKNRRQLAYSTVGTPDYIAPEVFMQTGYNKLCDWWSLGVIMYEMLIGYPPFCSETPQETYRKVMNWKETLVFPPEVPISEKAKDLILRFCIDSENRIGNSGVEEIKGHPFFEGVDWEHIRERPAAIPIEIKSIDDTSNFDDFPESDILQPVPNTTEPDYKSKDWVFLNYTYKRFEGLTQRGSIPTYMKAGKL
inactive: erlotinib -0.005 | [1] 0.018 | [2] 0.05 | [3] 0.031 | [4] -0.015 | [5] 0.046 | [6] -0.368 | [7] 0.102 | [8] 0.008 | [9] -0.041

TJP1 (UniProt Q07157)
inactive: erlotinib 0.095 | [1] 0.072 | [2] 0.022 | [3] -0.015 | [4] 0.013 | [5] -0.135 | [6] 0.003 | [7] -0.029 | [8] -0.03 | [9] -0.035

SRSF4 (UniProt Q08170)
inactive: erlotinib -0.054 | [1] 0.015 | [2] -0.325 | [3] 0.05 | [4] -0.155 | [5] -0.072 | [6] -0.024 | [7] -0.109 | [8] 0.007 | [9] -0.254

TARBP1 (UniProt Q13395)
inactive: erlotinib 0.015 | [1] 0.062 | [2] 0.023 | [3] 0.027 | [4] -0.091 | [5] 0.065 | [6] -0.022 | [7] 0.012 | [8] -0.085 | [9] 0.019

SP3 (UniProt Q02447)
Sequence of UniProt Q02447 (Q02447 whole entry, looked up): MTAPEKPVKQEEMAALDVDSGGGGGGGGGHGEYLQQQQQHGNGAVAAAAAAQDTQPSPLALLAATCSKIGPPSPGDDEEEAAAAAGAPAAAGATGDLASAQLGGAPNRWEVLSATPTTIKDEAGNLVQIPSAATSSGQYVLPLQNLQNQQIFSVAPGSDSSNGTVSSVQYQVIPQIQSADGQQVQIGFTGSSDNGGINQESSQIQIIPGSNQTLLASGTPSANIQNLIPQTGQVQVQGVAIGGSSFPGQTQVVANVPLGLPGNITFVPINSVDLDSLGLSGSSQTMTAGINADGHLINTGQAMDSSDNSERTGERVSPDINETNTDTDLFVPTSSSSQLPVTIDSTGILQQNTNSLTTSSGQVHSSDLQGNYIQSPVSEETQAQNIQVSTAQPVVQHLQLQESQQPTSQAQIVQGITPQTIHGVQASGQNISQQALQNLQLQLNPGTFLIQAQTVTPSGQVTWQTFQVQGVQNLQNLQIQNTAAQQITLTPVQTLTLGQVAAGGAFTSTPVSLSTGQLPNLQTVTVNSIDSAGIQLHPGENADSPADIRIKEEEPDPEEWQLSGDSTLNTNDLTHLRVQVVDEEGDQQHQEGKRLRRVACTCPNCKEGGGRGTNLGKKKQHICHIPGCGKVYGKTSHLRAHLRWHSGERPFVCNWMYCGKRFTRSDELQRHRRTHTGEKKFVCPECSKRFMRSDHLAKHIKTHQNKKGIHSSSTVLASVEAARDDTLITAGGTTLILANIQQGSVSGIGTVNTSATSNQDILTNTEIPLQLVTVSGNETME
inactive: erlotinib 0.034 | [1] -0.028 | [2] 0 | [3] 0.059 | [4] 0.003 | [5] -0.051 | [6] -0.053 | [7] -0.066 | [8] -0.065 | [9] -0.1

SURF2 (UniProt Q15527)
inactive: erlotinib 0.021 | [1] -0.067 | [2] 0.039 | [3] -0.03 | [4] -0.068 | [5] 0.113 | [6] -0.057 | [7] 0.027 | [8] -0.043 | [9] 0.009

SRSF6 (UniProt Q13247)
Sequence of UniProt Q13247 (Q13247 whole entry, looked up): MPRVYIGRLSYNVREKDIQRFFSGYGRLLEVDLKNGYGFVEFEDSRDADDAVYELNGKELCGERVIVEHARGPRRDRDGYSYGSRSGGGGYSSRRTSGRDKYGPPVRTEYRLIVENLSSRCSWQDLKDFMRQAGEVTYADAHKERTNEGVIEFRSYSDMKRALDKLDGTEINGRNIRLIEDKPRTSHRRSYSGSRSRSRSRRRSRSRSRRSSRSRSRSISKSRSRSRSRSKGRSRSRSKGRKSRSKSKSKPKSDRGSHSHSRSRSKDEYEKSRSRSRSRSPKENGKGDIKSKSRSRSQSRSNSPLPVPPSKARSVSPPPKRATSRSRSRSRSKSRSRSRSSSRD
inactive: erlotinib 0.084 | [1] 0.096 | [2] -0.072 | [3] 0.062 | [4] -0.325 | [5] 0.079 | [7] -0.251 | [8] 0.09 | [9] -0.154

SLC25A38 (UniProt Q96DW6)
Sequence of UniProt Q96DW6 (Q96DW6 whole entry, looked up): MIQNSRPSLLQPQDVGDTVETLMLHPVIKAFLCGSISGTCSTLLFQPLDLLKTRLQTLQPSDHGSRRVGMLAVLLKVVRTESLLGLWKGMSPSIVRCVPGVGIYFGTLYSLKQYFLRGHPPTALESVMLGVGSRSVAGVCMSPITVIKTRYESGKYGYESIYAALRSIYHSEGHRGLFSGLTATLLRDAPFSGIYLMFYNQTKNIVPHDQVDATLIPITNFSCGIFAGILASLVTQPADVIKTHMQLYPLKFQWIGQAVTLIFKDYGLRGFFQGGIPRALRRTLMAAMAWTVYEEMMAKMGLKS
inactive: erlotinib 0.007 | [1] -0.001 | [2] -0.023 | [3] -0.036 | [4] 0.129 | [5] 0.054 | [6] 0.023 | [7] 0.005 | [8] -0.005 | [9] 0.055

SNRNP40 (UniProt Q96DI7)
inactive: erlotinib -0.048 | [1] -0.012 | [2] -0.111 | [3] 0.037 | [4] -0.007 | [5] 0.049 | [6] -0.024 | [7] -0.005 | [8] 0 | [9] 0.008

TAOK1 (UniProt Q7L7X3)
inactive: erlotinib 0.006 | [1] 0.045 | [2] -0.027 | [3] 0.09 | [4] -0.033 | [5] 0.009 | [6] -0.009 | [7] -0.007 | [8] -0.005 | [9] -0.01

STEAP3 isoform 2 (UniProt Q658P3)
inactive: erlotinib 0.053 | [1] 0.038 | [2] 0.017 | [3] -0.019 | [4] 0.053 | [5] 0.02 | [6] -0.008 | [7] 0.004 | [8] -0.036 | [9] 0.032

SMARCA5 (UniProt O60264)
inactive: erlotinib 0.103 | [1] 0.044 | [2] -0.058 | [3] 0.005 | [4] -0.012 | [5] 0.078 | [6] 0.052 | [7] -0.103 | [8] -0.109 | [9] -0.227
